AmpC inh no det: blocks E. coli AmpC beta-lactamase in absence of detergent; P00811; AmpC nitrocefin hydrolysis, absorbance 480 nm, no detergent; Potency, µM (doses to about 28.7 µM), for inactives: top-dose activity change, negative = inhibition; actives 1.8% (n = 71,000); further: % of control where 0% means no effect
Target sequence (P00811 whole entry, looked up): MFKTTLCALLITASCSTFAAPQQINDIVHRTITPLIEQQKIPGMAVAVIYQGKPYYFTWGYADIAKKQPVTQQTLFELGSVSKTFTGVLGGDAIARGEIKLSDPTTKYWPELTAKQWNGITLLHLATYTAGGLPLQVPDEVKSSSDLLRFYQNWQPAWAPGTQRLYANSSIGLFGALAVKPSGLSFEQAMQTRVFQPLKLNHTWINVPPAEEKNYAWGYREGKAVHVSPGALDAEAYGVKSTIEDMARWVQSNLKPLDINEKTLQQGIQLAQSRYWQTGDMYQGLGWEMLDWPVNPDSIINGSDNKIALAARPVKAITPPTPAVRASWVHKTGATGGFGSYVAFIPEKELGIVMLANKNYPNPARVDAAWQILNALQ
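Enzyme, pH 7.0 phosphate. Compound titrations were pre-incubated with AmpC for 15 min at room temperature before nitrocefin (stock 800 uM) addition; product formation was recorded at 480 nm every 20 s for 4 min.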
Prx2 Sm inh: Schistosoma mansoni Prx2 inhibition. S. mansoni Prx2 activity coupled to TGR/GSH (TGR is thioredoxin glutathione reductase), NADPH fluorescence loss, qHTS. Potency, µM. AID 448. actives 0.07% (n = 65,000)
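Purified S. mansoni TGR and Prx2 in pH 7.4 phosphate buffer with EDTA and Tween-20 were preincubated with compounds for 15 min. Further NADPH/GSH was added, then a 2.5 mM H2O2 aliquot initiated turnover, followed kinetically by NADPH fluorescence.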
LT uptake inh: anthrax lethal toxin internalization inhibition; actives 0.67% (n = 70,000); Cells, anthrax lethal toxin internalization, FRET ratio (460/530); AID 912; Potency, µM (titrated, usually from 40 µM), inactives show at the highest dose activity change, negative = inhibition, usual class: inhibitors; further: on the % scale 0 is the no-effect control and ±100 the full control effect; nearly all actives have a fitted effect of over 50% in size
AmpC inh det: blocks E. coli AmpC beta-lactamase in presence of detergent | P00811 | actives 0.09% (n = 71,000) | purified AmpC, nitrocefin hydrolysis with detergent | Potency, µM (titrated, usually from 28.7 µM), without a hit: at the top dose activity change, negative = inhibition; active means well fitted curve in the direction sought with a large enough effect; inconclusive means small, poorly fitted or top-dose-only effect; further: on the % scale 0 is the no-effect control and ±100 the full control effect
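E. coli AmpC (5.3 nM) in 20 mM phosphate pH 7.0 with 0.01% Triton X-100, preincubated 15 min RT with compound; nitrocefin (2 uL of 800 uM stock) hydrolysis followed by 480 nm absorbance every 20 s over 4 min.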
Starred values were filed as active, the others as inactive; i = inactive; ? = inconclusive; / = no result given; ! = not confirmed by another sample; [ ] = dose if it differs, or a comment. An excerpt weighted towards active compounds, which were near 2.4% of everything screened. Unless noted, the call rests on the fitted dose curve. Potency means the concentration at half of the fitted maximal effect.

SMILES | AmpC inh no det | Prx2 Sm inh | LT uptake inh | AmpC inh det
CCN1C[C@@]2(COC)[C@H](O)C[C@H](OC)[C@@]34[C@@H]5C[C@@]6(O)[C@H](OC(=O)c7ccccc7)[C@H]5[C@@](OC(C)=O)([C@H]([C@@H](OC)[C@H]23)[C@H]14)[C@H](O)[C@@H]6OC | 7% | >57 | ? | -1%
Cc1nc2ccc(S(=O)(=O)NC(C(=O)Nc3nccs3)C(C)C)cc2s1 (stereo not drawn) | 4µM*[single pt active] | >57 | -11% | 9%
O=C1c2ccccc2C(Nc2ccc(S(=O)(=O)N3CCCCC3)cc2)N1c1ccccn1 (stereo not drawn) | 3.2µM*[single pt active] | >57 | ? | 15%
COc1cccc(C2CC(c3ccccc3OC)n3ncnc3N2)c1 (stereo not drawn) | 4µM*[single pt active] | >57 | 12% | 16%
O=C(Nc1ncc(Br)s1)C(Cc1ccccc1)n1cccc1 (stereo not drawn) | 13µM* | >57 | ? | 3%
CCC(=O)N1c2ccc(S(=O)(=O)CCC(=O)NCc3ccc4c(c3)OCO4)cc2CC1C (stereo not drawn) | 16% | >57 | -12% | 15%
COc1cc2c(O)c3c(c(-c4ccc5c(c4)OCO5)c2cc1OC)C(=O)OC3 | 6% | >57 | 0.02µM* | 4%
O=C1c2ccccc2C(Nc2ccc(Cl)cn2)N1c1ccccn1 (stereo not drawn) | 4µM*[single pt active] | >57 | -22% | 15%
C=Cc1ccccc1 | -6% | / | -7% | 14%
COCCOC(=O)c1[nH]c2c(c1C)C(=O)CC(c1cc(OC)ccc1OC)C2 (stereo not drawn) | 23% | >57 | 3% | 13%
c1ccc(-c2nnc3sc(CN4CCC5(CC4)OCCO5)cn23)cc1 | 5% | >57 | 8% | -4%
Cn1cccc1C(=O)N1CCC2(CCCN(c3ccc(-c4ccccc4)cc3)C2)CC1 | 109% | >57 | -19% | 3%
Cc1sc2nc(CN(C(=O)c3cccs3)C3CCCC3)[nH]c(=O)c2c1C | 21% | >57 | 2% | -3%
CCCCN(C(=O)c1ccc(Cl)cc1)C1CC2CCC(C1)N2C (stereo not drawn) | 4µM*[single pt active] | >57 | ? | 12%
O=C(NC1CCN(Cc2ccccc2)CC1)C1COc2ccccc2O1 (stereo not drawn) | -2% | >57 | -4% | -3%
O=C(NCCN1CCc2ccccc2C1)Nc1ccc(F)cc1 | 4µM*[single pt active] | >57 | ? | 5%
O=C(OCC(CO)OC(CO)n1ccc(=O)[nH]c1=O)c1ccccc1 (stereo not drawn) | 4% | >57 | 12% | -6%
CCc1ccc(C2CC(=O)N3CN(c4ccccc4)CSC3=C2C#N)cc1 (stereo not drawn) | 20µM*[single pt active] | >57 | -13% | 7%
O=C(CCc1ccc(S(=O)(=O)N2CCCCC2)cc1)c1nnc(-c2ccccc2)o1 | 20µM*[single pt active] | >57 | -22% | -6%
CCN(CC)CCNC(=O)c1cn(CC)c2ccc(S(=O)(=O)N(C)C)cc2c1=O | 3.2µM*[single pt active] | >57 | -5% | 13%
Cc1nc(C)c(C(=O)Nc2cccc(Cl)c2)o1 | -8% | >57 | / | -3%
CSc1ccc2c(c1)N(CC[C@H]1CCCCN1C)c1ccccc1S2 | 68%[12.8 µM] | >57 | 10µM* | 1%[12.8 µM]
COCC(=O)N1CCC[C@@]2(CCN(c3ccccc3)C2)C1 | 86% | >57 | ? | 3%
CC(=O)OC1c2ccccc2C(=O)N1c1ccccc1C (stereo not drawn) | 4µM*[single pt active] | >57 | -9% | 15%
Cc1ccc(N2C(=O)c3ccccc3C2Nc2ccccc2F)nc1 (stereo not drawn) | 4µM*[single pt active] | >57 | ? | 10%
SMILES | AmpC inh no det | Prx2 Sm inh | LT uptake inh | AmpC inh det
CCN(CC)S(=O)(=O)c1ccc(NC2c3ccccc3C(=O)N2Cc2ccc3c(c2)OCO3)cc1 (stereo not drawn) | 4µM*[single pt active] | >57 | ? | 15%
CCC(Oc1ccc2ccccc2c1)C(=O)O (stereo not drawn) | 3% | >57 | -12% | -1%
Cn1nc(-c2ccc(Cl)cc2)c2cc(C(=O)N3CCN(c4ccccc4)CC3)sc21 | 4µM*[single pt active] | >57 | ? | 13%
COc1ccccc1NC(=O)C1=C(C)Nc2ncnn2C1c1cccs1 (stereo not drawn) | 10% | >57 | ? | -2%
O=C(O)CC1Sc2ccccc2NC1=O (stereo not drawn) | -6% | >57 | -7% | -1%
COc1nc(N)nc2c1ncn2[C@@H]1C[C@H](O)[C@@H](CO)O1 | 0%[5.75 µM] | >57 | -8%[8 µM] | -2%[5.75 µM]
CCOC(=O)C1CCCN(c2c(NCc3ccco3)c(=O)c2=O)C1 (stereo not drawn) | 4µM*[single pt active] | >57 | 3% | 14%
C=CCOC(=O)C1=C(C)Nc2nnnn2C1c1cc(OC)ccc1OC (stereo not drawn) | 14% | >57 | 7% | -5%
c1cncc(C2CC(c3cccs3)n3ncnc3N2)c1 (stereo not drawn) | 10% | >57 | 8% | -3%
CC(C)Cn1c(-c2ccccc2F)n[nH]c1=S | -4% | >57 | 0% | -5%
CC1CCCN(c2nc3c(c(=O)[nH]c(=O)n3C)n2CCCc2ccccc2)C1 (stereo not drawn) | 16µM*[single pt active] | >57 | ? | 3%
CCCS(=O)(=O)N1CCC(C(=O)N2CCN(Cc3ccccc3)CC2)CC1 | 28% | >57 | -9% | -3%
CCOC(=O)N1CCN(c2c(N3CCc4ccccc43)c(=O)c2=O)CC1 | 4µM*[single pt active] | / | ? | 14%
COc1ccccc1-c1nnc2sc(COc3ccc(F)cc3)nn12 | 33% | >57 | -8% | -3%
Cc1ccc(Cl)cc1N1CCN(C(=O)c2cc3c(=O)n(C)c4ccccc4c3n2C)CC1 | 4µM*[single pt active] | >57 | -12% | 13%
NC(=O)C1(N2CCCCC2)CCN(C(=O)c2cccs2)CC1 | 4µM*[single pt active] | >57 | 11% | 12%
CCOC(=O)N1CCN(c2c(NCc3ccccn3)c(=O)c2=O)CC1 | 4µM*[single pt active] | >57 | -14% | 15%
COc1ccc(N(CC(=O)N2CCc3ccccc3C2)S(=O)(=O)c2c(C)[nH]c(=O)[nH]c2=O)cc1 | 4µM*[single pt active] | >57 | 14% | 11%
COc1cc2ccc(=O)oc2c(O)c1OCC=C(C)C | -3% | >57 | ? | -1%
CCOC(=O)N1CCC(NC(=O)C2CCC(Cn3c(=O)[nH]c4ccccc4c3=O)CC2)CC1 (stereo not drawn) | 44% | >57 | -12% | 0%
CC(C)=CCc1c2c(c3occ(-c4ccc(O)c(O)c4)c(=O)c3c1O)C=CC(C)(C)O2 | 4µM*[single pt active] | >57 | ? | -3%[5.75 µM]
O=C(NCCCN1CCN(c2ccccc2F)CC1)C1CCCN(S(=O)(=O)c2cnc[nH]2)C1 (stereo not drawn) | 4µM*[single pt active] | / | -2% | 11%
CC(C)NC(=O)N1CCC2(CC1)CCN(C(=O)c1cnccn1)CC2 | 3% | >57 | ? | 1%
CC1CCN(CC(C)OC(=O)c2ccc3c(c2)OCCO3)CC1 (stereo not drawn) | 4µM*[single pt active] | >57 | -7% | 27%
O=C(Cc1cc(=O)[nH]c(=O)[nH]1)NCC1CCCO1 (stereo not drawn) | 71% | >57 | 4µM* | 9%
[Cl-].[Cl-].[Hg+2] | 1.3µM* | / | ? | 13µM*
CCCC(C(=O)NCc1ccco1)N(C(=O)CNS(=O)(=O)c1ccccc1)c1ccccc1OC (stereo not drawn) | 15% | >57 | -4% | -2%
COc1ccc(CN(Cc2cc3ccc(C)cc3[nH]c2=O)Cc2nnnn2C2CCCC2)cc1 | 65% | >57 | -3% | 3%
CCOc1ccc(-n2c(Cc3cc(=O)[nH]c(=O)[nH]3)nnc2SCC(=O)OC)cc1 | 4µM*[single pt active] | >57 | -10% | 9%
O=C1CN(C(=O)c2ccco2)C(c2ccc(F)cc2)c2cc(Cl)ccc2N1 (stereo not drawn) | 9% | >57 | 3% | -2%
